Bioassay records from PubChem.
D1 potentiator: potentiators of human D1 dopamine receptor; potentiation, % at 10 µM; 360,000 tested, 0.036% active; HEK293 TREx D1 cells, calcium flux, dopamine EC20 potentiation; in the data active = potentiation above about 30%; also: 0% is about no effect
Target sequence (P21728 whole entry, looked up): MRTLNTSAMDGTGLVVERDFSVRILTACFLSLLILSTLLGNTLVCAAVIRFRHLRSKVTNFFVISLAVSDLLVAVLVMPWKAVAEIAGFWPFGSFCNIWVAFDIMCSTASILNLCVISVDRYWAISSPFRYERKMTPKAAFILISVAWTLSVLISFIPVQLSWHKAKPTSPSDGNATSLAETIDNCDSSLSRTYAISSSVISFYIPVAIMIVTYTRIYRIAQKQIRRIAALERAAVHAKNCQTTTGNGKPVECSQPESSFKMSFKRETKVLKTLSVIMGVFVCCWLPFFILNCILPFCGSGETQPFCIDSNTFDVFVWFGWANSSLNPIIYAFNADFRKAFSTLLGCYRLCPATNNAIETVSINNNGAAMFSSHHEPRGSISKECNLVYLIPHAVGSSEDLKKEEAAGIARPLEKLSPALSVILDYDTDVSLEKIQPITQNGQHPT
D1 antagonist: antagonists of human D1 dopamine receptor. AID 504652. P21728. HEK293 TREx D1 cells, calcium flux, dopamine EC80; active compounds read low. activity change, negative = inhibition, % at 10 µM. 360,000 tested, 3.2% active; in the data active = activity change below about -30%; also: % is scaled to controls: 0 for no effect and ±100 for the full control effect
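Allosteric or orthosteric antagonism assessed as attenuation of the calcium response to EC80 dopamine, added 180 s after compound, in induced HEK293 Trex D1 cells loaded with no-wash calcium dye.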
D1 ag: agonists of human D1 dopamine receptor; P21728; HEK293 T-REx D1 cells, calcium flux, agonist mode; activation, % at 2 µM; 360,000 tested, 1% active; also: 0% is about no effect
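Agonism was scored from calcium flux recorded over 180 s (1 read/s) after pintool compound addition, following a 10-cycle baseline. Cells were inducible force-coupled HEK293 TREx D1, plated overnight at 30 C and loaded with no-wash calcium dye.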
TRHR PAM: allosterically enhances the human TRH receptor. AID 493056. enhancement, % at 2 µM. 360,000 tested, 0.66% active. TRHR cells, fluo-8 calcium fluorescence, EC20 TRH enhancement; in the data active = enhancement above about 30%; also: 0% is about no effect
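TRHR-expressing cells loaded with fluo-8 calcium dye were read kinetically (ex 480/em 530) during compound addition, then stimulated with an EC20 of TRH (10 nM final). Enhancement of the Gq-mediated intracellular calcium response was scored.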
TRHR ag: agonists of human TRH receptor | P34981 | TRHR cells, calcium flux fluo-8, FDSS agonist mode | activation, % at 2 µM | 360,000 tested, 0.18% active | AID 493084; also: 0% is about no effect
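Fluo-8-loaded TRHR cells; 10 s baseline, compound added, kinetic Ca2+ fluorescence read 1/s, agonist mode.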
* marks the source's active call; other numbers are inactive results; x = no result given; ! = repeats disagree. Rows were chosen to be rich in hits. Some 4.7% of all compounds tested hit in one or more screens of this group. Rule as the data show it, unless noted: active = activation above about 30%; inactive = the rest.

SMILES	D1 potentiator	D1 antagonist	D1 ag	TRHR PAM	TRHR ag
Cc1ccc(C2=NN(S(=O)(=O)c3ccccc3)C(c3ccco3)C2)cc1 (stereo unspecified)	-10.3	-1.7	2.3	2.4	0.1
CC1(C)OC(=O)C(=CNc2ncccn2)C(=O)O1	-3.6	0.5	0.3	5.1	0.9
CC(NC(=O)c1cc(Br)ccc1Cl)c1ccccc1 (stereo unspecified)	-5.9	-45.7*	0.2	0.6	-0.1
Cc1ccc(C)c(N2CCN(C(=O)Nc3cn(CC(C)C)c(=O)c4ccccc34)CC2)c1	-0.2	3.2	0.3	7.6	-1.1
CC(=O)N1CCC(N(CCN2CCOCC2)C(=S)Nc2cc(C)ccc2C)CC1	0.5	-22.2	2.5	2.3	0.1
Cc1nc2ccc(S(=O)(=O)N3CCN(S(=O)(=O)c4c(F)cccc4F)CC3)cc2s1	27.8	-8.4	4.4	1.2	0.3
CCCNC(=O)/C=C/c1ccc(C(C)C)cc1	-0.8	3.9	0.5	35.2*	-0.6
COC(=O)c1sccc1S(=O)(=O)N1CCN(c2ccc(C)cc2C)CC1	-3.0	-10.3	15.8	4.2	0.7
Cc1ccc(Nc2sc(C(=O)c3ccc(F)cc3)c(N)c2S(=O)(=O)c2ccc(C)cc2)cc1	-2.0	-30.2*	79.3*	4.5	4.5
CC(C)c1ccc(S(=O)(=O)N2CCN(C(=O)c3cccc(F)c3)CC2)cc1	-2.0	-67.8*	0.2	-9.1	0.5
CC(C)C(=O)Nc1sc2c(c1C(N)=O)CCN(Cc1ccccc1)C2	-8.3	1.8	7.5	3.3	2.2
Oc1ccc(/C=N/N2CCN(C3c4ccccc4-c4ccccc43)CC2)c(O)c1	15.2	1.2	0.6	1.3	0.3
Cc1ccc(S(=O)(=O)Nc2ccc3c(c2)OCCO3)cc1	3.3	-20.7	8.2	0.5	0.0
Cc1ccc(S(=O)(=O)c2c(Nc3cc(C)ccc3C)sc(C(=O)c3ccc4c(c3)OCO4)c2N)cc1	8.3	8.4	83.9*	23.6	-1.3
Cc1ccc(NC(=O)NC2CCN(S(=O)(=O)c3ccc(F)cc3)CC2)cc1	-7.4	-53.4*	2.7	1.0	-1.4
Nc1nc(Cl)cc(NCCc2ccc(O)cc2)n1	-7.0	-9.1	16.3	-7.1	0.5
CSc1ccc(S(=O)(=O)Nc2ccc3c(c2)OCCO3)cc1	-2.6	-30.1*	12.7	-3.6	-0.2
CCCN(C(=O)CSc1nc2ccccc2n1CC)C1CCS(=O)(=O)C1 (stereo unspecified)	-4.2	-30.4*	8.2	-5.6	1.6
CCc1ccccc1Nc1sc(C(=O)c2cccc(OC)c2)c(N)c1S(=O)(=O)c1ccccc1	-1.1	11.4	13.1	-4.5	0.7
CNCCCCOc1ccccc1-c1ccccc1	-6.0	-47.8*	37.6*	10.1	1.4
COc1ccc(-c2nc3scc(CCNS(=O)(=O)c4ccc(F)cc4F)n3n2)cc1OC	1.1	x	-3.0	-0.1	-0.2
O=C1CSC(c2ccc(Cl)cc2Cl)N1c1ccccn1 (stereo unspecified)	30.0*	-0.2	1.1	-9.1	-1.3
COc1ccc(-c2nc(CN3CCC(C(=O)NCCc4ccccc4)CC3)c(C)o2)cc1OC	-0.3	-23.3	0.6	19.6	0.0
Cc1ccc(CNC(=O)CN2C(=O)COc3ccc(S(=O)(=O)Nc4ccccc4)cc32)cc1	0.0	3.0	0.8	-8.5	-0.1
c1ccc2c(C[C@@H]3CNCCN3CC3CCCCC3)cccc2c1	3.8	3.4	116.1*	11.5	-0.9
SMILES	D1 potentiator	D1 antagonist	D1 ag	TRHR PAM	TRHR ag
N#C/C(=C\c1cn(Cc2ccccc2)c2ccccc12)C(=O)NCc1ccco1	-9.6	-19.7	5.8	-6.2	0.3
CCCCn1c(N)c(NCC(C)C)c(=O)[nH]c1=O	0.7	-46.4*	2.1	-5.8	0.0
CN1CCN(S(=O)(=O)c2ccc(NC(=O)c3ccccc3Cl)cc2)CC1	-8.9	-32.6*	-0.5	-2.8	0.2
O=C(c1ccncc1)c1ccc(N2CCN(C3CC(=O)N(Cc4cccs4)C3=O)CC2)cc1 (stereo unspecified)	-4.7	-39.2*	12.7	-7.7	0.4
Cn1c(SCC(=O)N2c3ccccc3Sc3ccccc32)nc2ccccc21	0.9	-8.7	6.2	-8.7	0.4
Cc1cc(-c2nnc3n2N=C(c2ccccc2)CS3)n[nH]1	-8.0	23.7	0.5	-0.1	0.0
C=CCN1C(=O)C2(NC(=O)c3ccccc3N2)c2ccccc21 (stereo unspecified)	-1.3	8.4	0.8	19.5	0.9
CCOc1ccc(C2C(C(=O)Nc3ccccc3)=C(C)Nc3nc(-c4ccccc4)nn32)cc1OC (stereo unspecified)	1.2	-3.3	10.2	0.3	2.9
Cc1ccc(OCC(=O)Nc2ccccc2OCc2cc(=O)n3ccccc3n2)cc1C	-1.4	1.2	0.0	-4.2	-0.4
CC(=O)c1c(C)oc2ccc(N(C(=O)Oc3ccccc3)S(=O)(=O)c3ccccc3)cc12	-0.4	-17.9	-0.7	-1.1	0.1
O=C(Nc1ccc(F)cc1)c1cccc(N2C(=O)C3C4C=CC(C5CC45)C3C2=O)c1 (stereo unspecified)	-2.1	-38.3*	12.7	-8.1	0.2
COc1ccc(NS(=O)(=O)c2cccc(C(=O)NC3CCN(Cc4ccccc4)CC3)c2)cc1	-0.4	-33.2*	2.2	12.3	1.1
COc1ccc(C(=O)NCCN2C(=O)S/C(=C\c3cccnc3)C2=O)c(OC)c1OC	-3.0	16.0	1.7	6.0	-0.5
O=C(COc1cccc(Cl)c1)Nc1ccc(N2CCOCC2)cc1	-10.2	-37.4*	1.4	7.0	0.2
CN(C)c1ccc(CNC(=O)c2cc(S(=O)(=O)N3CCCC3)cn2C)cc1	-5.7	-11.7	8.2	2.2	-0.3
